The source of these data is PubChem BioAssay (NCATS).

Records with an inconclusive call do not appear. Active and inactive are the calls of the source. Calls follow the shape of the dose curve; as a rule, active = well fitted inhibition curve with a large enough effect; inconclusive = small, poorly fitted or top-dose-only effect; inactive = no such curve, though single readings can be large or run the other way.
Potency is read from the fitted curve at half-maximal effect.

The experiment in a line: BET inhibitor-based combinations targeting novel dependencies in MECOM-rearranged (r) AML: UCSD-AML1 cell line (AID 2202235). Also: nearly all actives have a fitted effect of over 40% in size.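 As to viability (% of control): plate controls were DMSO vehicle wells for no effect and blank wells for full effect.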 The following applies: UCSD-AML1 AML cells viability, CellTiter-Glo, 48 h; series mostly up to 46 µM; viability (% of control): at the top concentration. From the text: Ecotropic viral insertion site 1 (EVI1) is located on chromosome 3q26.2 as part of the MECOM (MDS and EVI1 complex) locus. Under normal hematopoiesis, EVI1 is a regulator of hematopoietic stem cell maintenance and self-renewal and EVI1 levels decrease as the cells differentiate. In approximately 5-10% of de novo acute myeloid leukemia (AML) EVI1 is aberrantly expressed, including Chromosomal inv(3)(q21;q26.2) or t(3;3)(q21;q26.2) alterations (MECOM-r) that account for about 50% of AML with EVI1 overexpression 31. AMLs with high levels of EVI1 have a poor prognosis and an overall survival time averaging between 10-14 months. EVI1 overexpression confers resistance in leukemia cells, highlighting the need to develop new targeted therapies for EVI1 overexpressing AMLs. Here, we performed an unbiased chemical drug screening by evaluating the single agent activity of a collection of 2,480 oncology-focused, approved and investigational drugs (NCATS Mechanism Interrogation Plates, MIPE v5.0) against a panel of seven AML cell lines. These included four MECOM-r cell-lines (AML-191, AML-194, UCSD-AML1 and HNT-34) and three non-MECOM-r AMLs (MV4-11, OCI-AML3 and SET-2). Exploiting the mechanistic redundancy built in the library, we identified target-level sensitivities in MECOM-r AML cells and relative activity as compared to other AML subtypes.
A collection of 2480 mechanistically annotated dugs (MIPE v5.0) was used to screen four 3q26.2 rearranged AML cell lines and three non-3q26.2 rearranged AML cell lines. This library purposely exploits redundancy by including multiple inhibitors of key onco-targets, while simultaneously encompassing mechanistic diversity, targeting more than 800 distinct mechanisms of action. Briefly, cells were seeded in 5 uL of growth media using a Multidrop Combi dispenser into 1536 well white polystyrene tissue culture treated plates (Corning) at a density of 500cells/well. For each cell-line, for each of the 2480 drugs in MIPE v5.0 library, an 11-point dose curve was generated via a 1536 pin-tool. Plates were incubated for 48 hr at standard incubator conditions, covered by a stainless steel gasketed lid to prevent evaporation. Cell viability was determined by luminescence based, Cell Titer Glo assay (Promega). In detail, 3 uL of Cell Titer Glo were added to each well and plates were incubated at room temperature for 15 min with a stainless-steel lid in place. Luminescence readings were taken using a Viewlux (PerkinElmer) with a 2 s exposure time per plate. Compound dose-response curves were normalized to DMSO and empty well controls on each plate. Quantitative drug activity data from dose-response curves was determined utilizing area Under the Curve (AUC) and Z-transformed AUC (Z-AUC, a mean-centering transformation applied to each individual cell-line screened).
Background: Cellular ATP, detected with luciferase, serves as a proxy for viable cell number.
In the case of `Nc1cccc2c1CN([C@H]1CCC(=O)NC1=O)C2=O`, the “viability (% of control)” value is 109% (inactive).

`CNC1CCCN(c2c(F)cc3c(=O)c(C(=O)O)cn(C4CC4)c3c2OC)C1` (stereo not given): the “viability (% of control)” value was 115% (inactive).

On to `CC(=O)N1c2ccc(-c3ccc(C(=O)O)cc3)cc2[C@H](Nc2ccc(Cl)cc2)C[C@@H]1C`, for which the Potency is 1.32 µM (active).

On to `Nc1nc(Nc2ccc3c(c2)CC[C@@H](N2CCCC2)CC3)nn1-c1cc2c(nn1)-c1ccccc1CCC2`, for which the Potency is 18.6 µM (active).

In the case of `Cc1c(-c2cnccn2)ssc1=S`, the “viability (% of control)” value is 99.9% (inactive).

With `O=C(NC[C@H](O)CO)c1ccncc1Nc1ccc(I)cc1F`, the Potency is 0.372 µM (active).

Regarding `NC(=O)/C(=C/n1cnc(-c2cc(C(F)(F)F)cc(C(F)(F)F)c2)n1)c1cncnc1`, the Potency was 0.118 µM (active).

For the compound `CCOC(=O)c1ccc(C#Cc2ccc3c(c2)C(C)(C)CCS3)nc1`, the “viability (% of control)” value is 91.7% (inactive).

For `COc1ccc(S(=O)(=O)N(C(C)=O)c2ccccc2/C=C/c2cc[n+]([O-])cc2)cc1`, the Potency was 1.32 µM (active).

`CCC[C@@H]1C[C@@H](C(=O)N[C@@H]([C@H]2O[C@H](SC)[C@H](O)[C@@H](O)[C@H]2O)[C@H](C)Cl)N(C)C1`: the “viability (% of control)” value was 106% (inactive).

On to `C[C@@H]1COCCN1c1cc(-c2ccnn2C)c2ccnc(-c3ccn[nH]3)c2n1`, for which the Potency was 0.0661 µM (active).

As for `O=C(O)c1ccccc1-c1ccc(/C=c2\sc3nc4cc(Br)cnc4n3c2=O)o1`, the “viability (% of control)” value was 106% [at 15.6 µM] (inactive).

Take `O=C(NO)c1ccc(C2=Nc3ccccc3Oc3ccccc32)cc1`: the Potency is 4.17 µM (active).

As to `C=CC(=O)Nc1cccc(Oc2nc(Nc3ccc(N4CCN(C)CC4)c(F)c3)nc3[nH]ccc23)c1`, the Potency was 4.68 µM (active).

As for `CN1C(C(=O)Nc2ccccn2)=C(O)c2sccc2S1(=O)=O`, the “viability (% of control)” value is 106% (inactive).

With `CCN[C@H]1C[C@H](C)S(=O)(=O)c2sc(S(N)(=O)=O)cc21`, the “viability (% of control)” value was 112% (inactive).

Consider `COc1ccc(S(=O)(=O)NCc2ccc(C(=O)NCCc3ccc(Cl)cn3)cc2)cc1`, for which the “viability (% of control)” value was 106% (inactive).

Consider `CN(Cc1cnc2nc(N)nc(N)c2n1)c1ccc(C(=O)N[C@@H](CCC(=O)O)C(=O)O)cc1`, for which the Potency was 0.332 µM (active).

As to `CON(C)C(=O)N1N=C(c2cc(F)ccc2F)S[C@@]1(CCCN)c1ccccc1`, the Potency is 0.0105 µM (active).

In the case of `N#Cc1cccnc1N1CCN(C(=O)c2cccc(Cc3n[nH]c(=O)c4ccccc34)c2)CC1`, the Potency is 0.0833 µM (active).

In the case of `CN1CCN(Cc2ccc(Nc3ncc(Cl)c(Nc4ccccc4S(=O)(=O)N(C)C)n3)cc2)CC1`, the Potency is 0.135 µM (active).

With `COc1ccccc1C(=O)Nc1cc2c(cc1N1CCNC[C@H]1C)n(C)c(=O)n2C`, the “viability (% of control)” value was 106% (inactive).

For `CN1CCN(CCCNc2ncc(Cl)c(-c3cc4c(C(=O)NC5CC5)cccc4s3)n2)CC1`, the “viability (% of control)” value is 110% (inactive).

Consider `CN(C)CCOc1ccc(/C(=C(/CCCl)c2ccccc2)c2ccccc2)cc1`, for which the “viability (% of control)” value is 106% (inactive).

Consider `OCCn1cc(-c2ccc3c(c2)CC/C3=N\O)c(-c2ccncc2)n1`, for which the “viability (% of control)” value was 116% (inactive).

For `C=C1C(=O)O[C@@H]2[C@H]3C(C)=CC[C@@]34O[C@@]4(C)CC[C@@H]12`, the Potency is 13.2 µM (active).

`CC(C)(C)C(=O)OCOP(=O)(COCCn1cnc2c(N)ncnc21)OCOC(=O)C(C)(C)C`: the Potency is 1.86 µM (active).

`CCC(=O)O[C@]1(C(=O)CO)CC[C@H]2[C@@H]3CCC4=CC(=O)CC[C@]4(C)[C@H]3CC[C@@]21C`: the “viability (% of control)” value was 109% (inactive).

For the compound `OC1CCC(Oc2cccc3cnc(Nc4ccc5nc[nH]c5c4)nc23)CC1` (stereo not given), the Potency was 0.934 µM (active).

Take `CC1(C)OCCn2c1nc1c(N3CCOCC3)nc(-c3cnc(N)nc3)nc12`: the Potency is 0.468 µM (active).

For `CC(C)=CCC[C@](C)(O[C@@H]1O[C@H](CO[C@@H]2O[C@H](CO)[C@@H](O)[C@H](O)[C@H]2O)[C@@H](O)[C@H](O)[C@H]1O)[C@H]1CC[C@]2(C)[C@@H]1[C@H](O)C[C@@H]1[C@@]3(C)CC[C@H](O[C@@H]4O[C@H](CO)[C@@H](O)[C@H](O)[C@H]4O[C@@H]4O[C@H](CO)[C@@H](O)[C@H](O)[C@H]4O)C(C)(C)[C@@H]3CC[C@]12C`, the “viability (% of control)” value was 106% [at 15.6 µM] (inactive).

As to `O=C(NCc1ccccc1)[C@H](Cc1ccccc1)NC(=O)[C@H]1O[C@@H]1C(=O)NCCc1ccc(O)cc1`, the “viability (% of control)” value was 94.6% (inactive).

For `COc1ncc(-c2ccc3nccc(-c4ccnnc4)c3c2)cc1NS(=O)(=O)c1ccc(F)cc1F`, the Potency is 0.0372 µM (active).

`O=C1Cc2cc(C(=O)NC3C[C@H]4CC[C@@H](C3)N4S(=O)(=O)CC3CCN(CCCC(F)(F)F)CC3)c(Cl)cc2N1` (stereo not given in full): the “viability (% of control)” value was 112% (inactive).

As for `CC(C)(C)c1nc2c3cc[nH]c(=O)c3c3cc(F)ccc3c2[nH]1`, the Potency is 0.235 µM (active).

Turning to `Cc1[nH]c(/C=C2\C(=O)Nc3ccc(S(=O)(=O)Cc4c(Cl)cccc4Cl)cc32)c(C)c1C(=O)N1CCC[C@@H]1CN1CCCC1`, the Potency is 8.33 µM (active).

With `Cc1c(-c2ccc(-c3ccccc3F)cc2)nc2ccc(F)cc2c1C(=O)O`, the Potency is 0.742 µM (active).

Regarding `Nc1cc(C(F)(F)F)c(-c2nc(N3CCOCC3)nc(N3CCOCC3)n2)cn1`, the Potency was 0.934 µM (active).

In the case of `C=C[C@@H]1CN2CCC1C[C@H]2[C@H](O)c1ccnc2ccc(OC)cc12` (stereo not given in full), the “viability (% of control)” value is 110% (inactive).

With `COc1cccc(-c2c(C)n(Cc3c(F)cccc3C(F)(F)F)c(=O)n(C[C@H](NCCCC(=O)O)c3ccccc3)c2=O)c1F`, the “viability (% of control)” value was 119% (inactive).
